The text below walks through data of PubChem BioAssay AID2289 (National Center for Advancing Translational Sciences (NCATS), 2010).

Screen size: about 340,000 compounds; about 3,300 (0.97%) were called active. Inconclusive results (about 9%) are left out. Calls follow the shape of the dose curve; as a rule, active = well fitted inhibition curve with a large enough effect; inconclusive = small, poorly fitted or top-dose-only effect, or effect the other way; inactive = flat fitted curve, though single readings scatter. The list shows a part of the results.
Potency is read from the fitted curve at half-maximal effect.

A short description of this experiment: qHTS Assay for Modulators of miRNAs and/or Inhibitors of miR-21. Also: nearly all actives have a fitted effect of over 55% in size. The following applies: HeLa miR-21-FLuc reporter, luciferase luminescence, 48 h; actives lower the signal. The method in brief:
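Using DMEM plus 10% FBS, HeLa miR-21-FLuc cells are incubated with test compounds (final up to about 40uM) for 48 hours; firefly luciferase signal is then imaged following reagent-mediated lysis.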
For `Cc1ccc(OCCCSc2ncccn2)cc1C`, the Potency was 14.7 µM (active).

With `Cc1cc(Cl)c2oc(C(=O)NCCC3CCCCO3)c(C)c2c1` (configuration not stated), the Potency is 14.7 µM (active).

Regarding `Cn1c(CCN2CCCCCC2)nc2cc(NC(=O)Nc3ccccc3)ccc21`, the Potency is 7.36 µM (active).

In the case of `Cc1ccc2nc(/C(C#N)=C/c3ccc(-c4ccc(C(=O)OC(C)C)cc4)o3)[nH]c2c1`, the Potency was 4.14 µM (active).

`O=C(/C=C/c1ccccc1[N+](=O)[O-])Nc1cccnc1`: the Potency is 7.36 µM (active).

Turning to `COc1cc(/C(C)=N/NC(=O)CSc2nncn2C)ccc1OCc1ccccc1Cl`, the Potency is 10.4 µM (active).

`CCCCCCOC(=O)c1ccc(OC(=O)c2cccnc2)cc1`: the Potency is 6.56 µM (active).

For the compound `Cc1ccc2scc(N3CCCCC3C)c(=O)c2c1` (configuration not stated), the Potency is 14.7 µM (active).

Consider `O=C(NC(=S)Nc1nc2ccccc2s1)c1ccco1`, for which the Potency is 1.17 µM (active).

Regarding `CC(=O)Nc1ccccc1C(=O)C(=O)Nc1ccc(C)c(F)c1`, the Potency was 2.33 µM (active).

Turning to `COC(=O)c1sc(-c2cccs2)cc1N`, the Potency is 8.26 µM (active).

Turning to `COc1ccc(NC(=O)n2ncc3c(C)cccc32)cc1OC`, the Potency is 7.36 µM (active).

`COc1cc2c(cc1NC(=O)c1ccccc1F)CCCC2`: the Potency is 7.36 µM (active).

With `COc1cccc(-n2nnc(-c3nc(-c4cccs4)no3)c2N)c1`, the Potency is 1.04 µM (active).

Take `O=C(NC1CCCCC1)c1cc(-c2cccs2)on1`: the Potency is 2.93 µM (active).

With `COc1ccccc1NC(=O)c1csc2c1CCC(C)C2` (configuration not stated), the Potency is 5.85 µM (active).

With `NC(=O)c1sc2nc(-c3ccco3)ccc2c1N`, the Potency was 14.7 µM (active).

For the compound `COc1ccc(N=c2sc3ccccc3n2C)cc1`, the Potency was 3.29 µM (active).

As to `COc1ccccc1-c1cc(C(=O)NC2CCCC2)no1`, the Potency was 14.7 µM (active).

Take `C=CCN1N=C(/C=C/c2ccc(C)cc2)CCC1=O`: the Potency was 10.4 µM (active).

Turning to `Cc1ccc2cc(CCNC(=O)c3ccco3)c(=O)[nH]c2c1`, the Potency was 5.85 µM (active).

Consider `CCOC(=O)C1(Cc2ccccc2)CCCN(C(=O)c2cnn(CC)c2)C1` (configuration not stated), for which the Potency was 9.27 µM (active).

On to `COc1cc(NC(=O)c2cc(-c3cccc(OC)c3)n[nH]2)cc(OC)c1`, for which the Potency is 3.29 µM (active).

Consider `CCc1ccc(C(=O)N/N=C(\C)c2ccncc2)s1`, for which the Potency was 20.7 µM (active).

Turning to `CN(c1ccccc1)c1nc2ccsc2c(=O)s1`, the Potency is 12.6 µM (active).

Take `Cc1ccc(Cl)c(OCC(=O)Nc2cccnc2)c1`: the Potency was 3.29 µM (active).

Take `Cc1cc(NC(=O)CCC2CCCCC2)no1`: the Potency is 16.5 µM (active).

On to `CC(=O)Nc1cccc(C(=O)N/N=C/c2ccccc2F)c1`, for which the Potency is 2.07 µM (active).

With `Nc1ccc2oc3ccc(N)cc3c(=O)c2c1`, the Potency is 3.69 µM (active).

`O=C(COc1ccccc1F)Nc1ccc2c(c1)OCCO2`: the Potency was 1.17 µM (active).

With `CCc1ccc(OCC(=O)O/N=C(\N)c2ccncc2)c(Br)c1`, the Potency is 4.65 µM (active).

As to `CC(C)C(=O)Nc1ccc(NC(=O)c2cc3ccccc3o2)cc1`, the Potency is 11.2 µM (active).

Consider `COc1cccc(/C=C2\CCC(C3CCCC3)C2=O)c1OC` (configuration not stated), for which the Potency was 4.14 µM (active).

Regarding `Clc1ccc(/C=N/Nc2ncnc3nc[nH]c23)cc1`, the Potency is 1.65 µM (active).

Take `O=C(Nc1ccccc1)c1ccc(-c2ccccc2C(F)(F)F)o1`: the Potency was 13.1 µM (active).

With `COc1ccc(NC(=O)C2CCCN(c3ncccn3)C2)cc1` (configuration not stated), the Potency is 8.26 µM (active).

Take `O=C(NC(=O)c1ccc(Cl)cc1)OC1CCCCC1`: the Potency is 16.5 µM (active).

As for `CN(N=Nc1ccc([N+](=O)[O-])cc1)c1ccccc1`, the Potency is 4.14 µM (active).

For the compound `CCOC(=O)c1c(C)oc2c1c(C(c1ccccc1)N1CCOCC1)c(O)c1ccccc12` (configuration not stated), the Potency was 3.69 µM (active).

On to `O=C(c1cc(COc2ccc(F)cc2F)on1)N1C[C@H]2CC[C@H]1C2`, for which the Potency is 13.1 µM (active).

On to `Clc1ccc(SCc2cn3ccccc3n2)cc1`, for which the Potency is 4.65 µM (active).

Take `O=[N+]([O-])c1ccccc1N/N=C1\CC2CC=CC12` (configuration not stated): the Potency is 16.5 µM (active).

Take `CCOC(=O)c1c(C)oc2c1c(C(c1ccncc1)N1CCOCC1)c(O)c1ccccc12` (configuration not stated): the Potency is 16.5 µM (active).

As to `CCc1cc(C(=O)NNC(=S)Nc2ccccc2C)cs1`, the Potency was 2.07 µM (active).

For the compound `CC(=O)C(C)Oc1ccc2c3c(c(=O)oc2c1)CCCC3` (configuration not stated), the Potency was 16.5 µM (active).

Take `CC(C)(C)SCCNC(=O)/C=C/c1ccccc1`: the Potency is 11.7 µM (active).

Take `COc1ccc(OCC(=O)N/N=C(\C)c2cc3ccccc3o2)cc1`: the Potency is 18.5 µM (active).

Consider `COc1ccc(/C=N/Nc2ccc(C(=O)O)cc2)cc1Br`, for which the Potency was 0.104 µM (active).

Consider `Nc1c(C(=O)N2CCCCC2)sc2nc3c(cc12)CCCC3`, for which the Potency is 1.31 µM (active).

Turning to `COCc1cc(C)nc2sc(C(=O)Nc3ccccc3O)c(N)c12`, the Potency was 13.1 µM (active).

On to `CCCCC(=O)Nc1sc2c(c1C(N)=O)CCC2`, for which the Potency was 11.7 µM (active).

Regarding `CC12COC3(C(=O)Nc4ccc5ccccc5c4)CC1CCC32C` (configuration not stated), the Potency is 7.36 µM (active).

For the compound `Cc1cc(C(=O)O/N=C(\N)c2ccncc2)ccc1[N+](=O)[O-]`, the Potency was 2.33 µM (active).

Take `O=C(Nc1ccc(Br)cc1)C1Cc2ccccc2O/C1=N\O` (configuration not stated): the Potency was 7.36 µM (active).

Regarding `Cc1ccc(/C=C(\C#N)C(=O)Nc2ccc(Br)cc2)o1`, the Potency is 0.656 µM (active).

For the compound `Brc1ccccc1-c1nnc(SCc2nc3ccccc3s2)o1`, the Potency is 8.26 µM (active).

For `C=CCn1c(C)csc1=Nc1ccc(C(C)=O)cc1`, the Potency is 10.4 µM (active).

For `COc1ccc(C(=O)Nc2ccc(Cl)c(Cl)c2)c(OC)n1`, the Potency was 0.355 µM (active).

Regarding `COc1ccccc1C(=O)NC1=NC(c2ccc(Br)cc2)CC(=O)N1` (configuration not stated), the Potency was 1.85 µM (active).

For the compound `CCCCN1CCc2c([nH]c3ccc(C)cc23)C1=O`, the Potency was 0.826 µM (active).

For the compound `COc1cccc(C(=O)/C=C/Nc2ccc(S(=O)(=O)Nc3cnc4ccccc4n3)cc2)c1`, the Potency is 7.36 µM (active).

Take `O=C(Cc1ccccc1[N+](=O)[O-])NCc1ccc(Cl)cc1`: the Potency was 14.7 µM (active).

For `Cc1ccc(-n2nnc(-c3nsc(NC(=O)c4ccccc4)n3)c2C)cc1`, the Potency is 5.21 µM (active).

For the compound `O=C1/C(=C\Nc2ccc(Cl)cc2)CCN1c1ncccn1`, the Potency is 1.31 µM (active).

For `Cc1ccc(N/C=C/C(=O)c2ccc(C)cc2)cc1`, the Potency was 2.33 µM (active).

As for `Cc1cccc(OCc2nc3ccccc3n2C)c1`, the Potency is 16.5 µM (active).

`COc1cc(OC)c2c(=O)cc(-c3ccccc3)oc2c1`: the Potency is 6.56 µM (active).

As to `COc1ccc(OC)c(N/C(C)=C/C(=O)c2ccccc2)c1`, the Potency was 7.36 µM (active).

With `O=C(COc1ccc(Br)cc1Br)NC(=S)Nc1cccc(CO)c1`, the Potency is 1.65 µM (active).

For `O=C(c1cc(-c2cccc(Cl)c2)on1)N1CCCCCC1`, the Potency is 4.65 µM (active).

With `COc1ccc(C2Nc3ccccc3C(=O)N2c2ccc(Cl)cc2)cc1Cn1cc([N+](=O)[O-])cn1` (configuration not stated), the Potency was 0.736 µM (active).

As for `Clc1ccccc1OCCn1nnc2ccccc21`, the Potency was 13.1 µM (active).

On to `CC(C)n1cc(/C=N/Nc2ccc(Cl)c(C(=O)O)c2)c2ccccc21`, for which the Potency is 3.29 µM (active).

On to `Cc1cccnc1Nc1nc(-c2ccc(O)cc2O)cs1`, for which the Potency was 5.21 µM (active).

On to `Cc1ccc2c(c1)sc1nc(=O)n(-c3ccccc3)c(=O)n12`, for which the Potency was 0.131 µM (active).

Regarding `CCOc1ccc2nc(SCC(=O)c3cccs3)sc2c1`, the Potency is 4.14 µM (active).

For the compound `COc1cccc(C(=O)/C=C/Nc2ccc(S(=O)(=O)Nc3ncccn3)cc2)c1`, the Potency was 11.7 µM (active).

Take `COc1ccc(N2C(=O)c3ccccc3NC2c2ccc(OC)c(Cn3nnc4ccccc43)c2)cc1` (configuration not stated): the Potency is 5.21 µM (active).

In the case of `O=C(O)c1cc(N/N=C/C(Cl)=C/c2ccccc2)ccc1Cl`, the Potency was 0.233 µM (active).

For the compound `Cc1cccc2cc(/C=N/Nc3ccc(C(=O)O)cc3)c(Cl)nc12`, the Potency was 0.521 µM (active).

On to `CCOC(=O)c1cc2c(=O)c3cc(C)ccc3oc2nc1C`, for which the Potency is 1.04 µM (active).

In the case of `O=C(Nc1cc2c(cc1Br)OCCO2)c1ccco1`, the Potency is 6.56 µM (active).

`COc1ccc(Oc2ncnc3c2oc2ccccc23)cc1`: the Potency is 11.7 µM (active).

Regarding `Cn1c(SCc2c(F)cccc2Cl)nnc1-c1cnccn1`, the Potency is 4.14 µM (active).

`NC(=O)c1ccccc1N/C=C/C(=O)c1cccs1`: the Potency was 0.521 µM (active).

On to `Cc1cccc(NC(=O)C2Cc3ccccc3O/C2=N\O)c1` (configuration not stated), for which the Potency was 14.7 µM (active).

As to `CCc1cc2cc(C(=O)Nc3ccc(F)cc3)sc2s1`, the Potency was 1.65 µM (active).

For `CCn1c2ccccc2c2nc3cc(C(=O)O)ccc3nc21`, the Potency is 9.27 µM (active).

For `CCCCN(C(=O)Cc1cccs1)c1nnc(-c2cccnc2)s1`, the Potency was 14.7 µM (active).

Regarding `O=[N+]([O-])c1cc(/C=N\O)ccc1Oc1ccc(F)cc1`, the Potency was 16.5 µM (active).

On to `Cc1[nH]c2ccccc2c1N=Nc1cccc(C(=O)O)c1`, for which the Potency is 1.85 µM (active).

As to `Cc1cccc(-n2cnc3cc(C(=O)N4CCCCC4)ccc32)c1`, the Potency is 9.27 µM (active).

On to `O=c1oc2cc(O)ccc2cc1-c1nnc(Nc2ccccc2F)s1`, for which the Potency was 0.369 µM (active).

Take `CC(=O)Nc1ccc2nc(-c3cccs3)[nH]c2c1`: the Potency was 9.27 µM (active).

On to `Cc1nn(-c2ccccc2)c(Cl)c1/C=N/Nc1nc2ccccc2[nH]1`, for which the Potency is 0.293 µM (active).

In the case of `COc1ccc(-c2cc3ccc(OCC(C)=O)cc3oc2=O)cc1`, the Potency is 0.656 µM (active).

For the compound `COC(=O)c1ccc(COc2ccc(C(C)(C)C)cc2)o1`, the Potency is 10.4 µM (active).

`COC(=O)c1sc(-c2ccc(C(C)(C)C)cc2)cc1NC(=O)CCC(=O)O`: the Potency is 5.21 µM (active).

As for `Cc1nn(-c2ccccc2)c(Cl)c1/C=N/NC(=O)c1ccccc1F`, the Potency is 4.65 µM (active).

As for `CC(=O)N=C(N)Sc1nc2ccccc2[nH]1`, the Potency is 2.33 µM (active).

Regarding `CCc1cc(CNC(=O)CCc2nnc(CCCc3ccccc3)o2)on1`, the Potency was 7.36 µM (active).

For the compound `CC1=NN(C(=O)c2ccc(C)o2)C(O)(c2ccccc2)C1` (configuration not stated), the Potency was 16.5 µM (active).
